Reference: PubChem BioAssay AID2013 (Sanford-Burnham Center for Chemical Genomics, 2009)
In all, about 290,000 compounds went through this assay and about 370 (0.13%) were called active.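 How the source made its calls: active means spots per cell inhibited over 60%, with over 100 cells counted and total cytoplasm intensity under 500,000; inconclusive means wells with under 100 cells, flagged as likely toxic; inactive means the rest.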 Only a selection was taken, and actives are over-represented in it overall. Entries with a potency or affinity are not part of this list.

molecular target: G-protein coupled receptor 55 (Homo sapiens) (UniProt Q9Y2T6); assay: GPR55 antagonists blocking LPI-driven arrestin recruitment, primary screen, imaging, U2OS, beta-arrestin-GFP, LPI agonist (AID 2013); conditions: U2OS GPR55 beta-arrestin-GFP translocation imaging, LPI antagonism; at 10 µM; active compounds read high;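 further: U2OS cells stably carrying GPR55 and arrestin-GFP stimulated by 5 µM LPI near EC80; imaged beta-arrestin-GFP aggregate spots per cell after agonist stimulation; plate controls were LPI-stimulated DMSO wells for no effect and DMSO wells without LPI for full effect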
Sequence (Q9Y2T6 whole entry, looked up): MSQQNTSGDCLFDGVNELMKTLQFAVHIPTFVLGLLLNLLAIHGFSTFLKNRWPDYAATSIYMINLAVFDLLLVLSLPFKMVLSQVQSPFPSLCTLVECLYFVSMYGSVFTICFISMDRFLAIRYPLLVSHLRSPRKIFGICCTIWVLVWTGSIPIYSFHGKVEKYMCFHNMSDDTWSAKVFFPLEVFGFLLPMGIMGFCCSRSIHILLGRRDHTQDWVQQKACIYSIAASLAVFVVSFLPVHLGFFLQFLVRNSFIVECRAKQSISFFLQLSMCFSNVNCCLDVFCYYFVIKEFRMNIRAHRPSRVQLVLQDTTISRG

inhibition, inactive:
Cn1cccc1/C=N/N1CCN(Cc2ccccc2Cl)CC1 -2.2%
CC1=CC(C)(C)N2C(=O)C3(NCCc4c3[nH]c3ccccc43)c3cc(C)cc1c32 (stereo not drawn) 6.1%
CC1=NN(c2cccc(C(=O)O)c2)C(=O)/C1=C\C=C\c1ccco1 10.3%
COc1cc(-c2nn3c(-c4ccccc4)nnc3s2)cc(OC)c1OC -5.2%
CC(=O)c1ccc(N2CCN(C3CCC(C(C)(C)C)CC3)CC2)cc1 (stereo not drawn) 9%
CCOC(=O)c1c(C)n(C)c2cc(Br)c(OC)cc12 7.4%
O=C(CSC1=NCCS1)Nc1cccc(F)c1 -2.2%
CCCCCCOc1ccc(OCC(O)CN2C(=O)NC(C)(C)C2=O)cc1 (stereo not drawn) -5.4%
Cc1ccc(-c2cc(C(=O)Nc3ccc(S(=O)(=O)Nc4cc(C)on4)cc3)c3ccccc3n2)c(C)c1 32.5%
O=C(Nc1ccccc1)c1nnsc1S(=O)(=O)c1ccc(Cl)cc1 4.3%
C#CCOCCOCCOCCNc1nc(N2CCN(C(=O)[C@H](Cc3cc4ccccc4[nH]3)n3cc([C@@H](N)C(C)CC)nn3)CC2)nc(N2CCN(C(=O)[C@H](CCCCN)n3cc([C@@H](N)CC(C)C)nn3)CC2)n1 (stereo partly drawn) 22.1%
COc1ccccc1-c1c(-c2ccc(OCC(=O)NN)cc2O)n[nH]c1C(F)(F)F 4.3%
N#Cc1c(/N=C/c2ccccc2)oc(-c2ccccc2)c1-c1ccccc1 -11.7%
COc1ccc(S(=O)(=O)n2nc(OC(=O)c3c(-c4ccccc4Cl)noc3C)cc2N)cc1 -4.9%
Cc1ccc2nc(N(CCCN(C)C)C(=O)CCc3ccccc3)sc2c1 29.6%
Cc1c(C(=O)NCCN2CCCC(O)C2)oc2c(F)cccc12 (stereo not drawn) 26.6%
O=C(NC12CC3CC(CC(C3)C1)C2)c1ccc([N+](=O)[O-])o1 1.3%
Nc1nc(C23CC4CC(CC(Cl)(C4)C2)C3)cs1 -9.3%
Cc1cc(C)n2nc(-c3ccccc3)c(-c3ccccc3)c2n1 7.9%
Clc1cccc(-c2cc3nc4c(c(N5CCOCC5)n3n2)CCCC4)c1 -8.9%
C=CCN1C(=O)SC(Cc2cccc(OC)c2O)C1=O (stereo not drawn) -4.5%
CC(C)c1nnc(NC(=O)CCC(=O)NCc2ccccc2Cl)s1 13%
O=S(=O)(c1ccccc1)N1CCCc2ccccc21 0.9%
CCCCNC(=S)N(C)/N=C/c1sc(N2CCCCC2)nc1-c1cccs1 11.7%
CCCN1CNC(=S)N(c2ccccc2OC)C1 10%
Cc1cccc(Cc2cnc(N3C(=N)SC(c4ccccc4)C3=O)s2)c1 (stereo not drawn) 2.3%
Cc1cccc(C)c1-n1cccc1/C=C1\SC(=S)N(c2cccc(C(=O)O)c2)C1=O 21.8%
Cc1cc(C)nc(SC2CC(=O)N(c3ccc(Cl)cc3)C2=O)n1 (stereo not drawn) 20.8%
Cc1cc(/C=N/Nc2ccc([N+](=O)[O-])cn2)c(C)n1-c1ccccc1 13.4%
CCCCn1c(-c2nn(C)cc2Cl)n[nH]c1=S 2.5%
OC(COc1cccc2ccccc12)CN1CCCC1 (stereo not drawn) -4.7%
O=C(COc1cccc2cccnc12)N/N=C1\SCC(=O)N1CCc1ccccc1 14.1%
Cc1ccc(C)c(-c2cc(C(=O)Nc3sc(C)c(C)c3C(N)=O)c3ccccc3n2)c1 18%
c1ccc(C(c2ccccn2)c2ccccn2)cc1 1.1%
C=CCn1c(O)c(C2=c3ccccc3=NC2=O)sc1=Nc1ccc(O)cc1 5.2%
COc1ccccc1NS(=O)(=O)c1cccc(NC(=S)NCCN2CCOCC2)c1 0.8%
COc1ccc(C2(C(=O)N3CCC(n4nc(-c5ccccc5)oc4=O)CC3)CC2)cc1 7.7%
CCCCn1c(N)c(N(CC(C)C)C(=O)C2CCN(C(=O)c3ccc(F)cc3)CC2)c(=O)[nH]c1=O -8.6%
CCNc1nc2nc3ccc(C)cn3c(=O)c2cc1C(=O)NCC1CCCO1 (stereo not drawn) 7.3%
COc1ccc(CCn2c(C)cc(C(=O)COC(=O)c3ccc(NC(=O)CC#N)cc3)c2C)cc1 -0.8%
O=C1NC(c2ccccc2)=NC1(Nc1ccccn1)C(F)(F)F (stereo not drawn) 13.1%
Cc1c(C(=O)NCc2ccc3c(c2)OCO3)sc2nc(-c3ccc(F)cc3)cn12 11.5%
CNc1oc(C)nc1S(=O)(=O)c1ccccc1 -6.5%
Cc1cccc(NC(=O)C2CC(O)CN2C(=O)Oc2ccccc2)c1 (stereo not drawn) 2.6%
CC(C)(C)n1nnnc1C(c1cccs1)N(Cc1cccnc1)Cc1ccco1 (stereo not drawn) 57.6%
COc1cccc(N2CCN(c3ncnc4c3[nH]c3ccccc34)CC2C)c1 (stereo not drawn) 33%
Cc1cnc(NC(=O)NCC2CCCC(CNC(=O)Nc3ncc(C)s3)C2)s1 (stereo not drawn) -6.9%
CSc1nnc(-c2sccc2OCc2ccc(C)cc2)n1C 28.1%
Cc1cc(NC(=O)c2ccc([N+](=O)[O-])cc2)n(CCC#N)n1 4.7%
COc1ccc(C(CCN)c2ccc3c(c2)OCO3)cc1 (stereo not drawn) 12.6%
CCSc1ccc(-c2nn(-c3ccccc3)cc2/C=C(/C#N)C(=O)NC)cc1 0.7%
NS(=O)(=O)c1ccc(NNC(=O)c2ccccc2C(=O)O)cc1 6.3%
CC(NC(=O)Cn1nnc(-c2ccncc2)n1)c1ccccc1 (stereo not drawn) -4.9%
OCCNc1ncnc2c1c(-c1ccccc1)c(-c1ccccc1)n2Cc1ccco1 -0.4%
Cc1noc(NS(=O)(=O)c2ccc(NC(=O)c3cc(-c4ccccc4Cl)nc4ccccc34)cc2)c1C 14.9%
Cc1ccc(NC(=O)COc2nsnc2N2CCOCC2)cc1Cl -2.9%
CC(=O)Nc1ccc(NC(=O)c2ccc(C)c(S(=O)(=O)Nc3cccc(C)c3)c2)cc1 -3.1%
COc1ccc(NS(=O)(=O)c2ccc3nc(COc4ccc(C#N)cc4)[nH]c3c2)cc1 6%
CC1=NN(c2ccccc2)C(=O)/C1=C/C=C/c1ccccc1 5.8%
Cc1c(Br)c([N+](=O)[O-])nn1CC(=O)N1CCN(C23CC4CC(CC(C4)C2)C3)CC1 10.9%
COc1ccc(C(CCNC(C)c2ccccc2)C(C)C)cc1 (stereo not drawn) 15.3%
O=C(NCc1ccc2c(c1)OCO2)c1nc(Cn2cc([N+](=O)[O-])cn2)no1 -20%
CCCCOc1ccccc1NC(=O)c1ccco1 13.2%
COc1ccc(Cc2nnc(-c3ccccc3)o2)cc1 -5.3%
CCS(=O)(=O)Nc1ccc(Cc2ccncc2)cc1 -1.6%
Cc1ccsc1C(=O)N(c1nc2ccccc2s1)c1c(C)cccc1C 9.7%
CCOC(=O)c1c(-c2ccccc2)oc2ccc(O)c(CN3CCCC3)c12 -1.6%
C=CCOc1ccc(/C=N/NC(=O)CN2CCOCC2)cc1OCC -14.5%
CCN1C(=S)N[C@@H](c2cccc(F)c2)C(C(=O)OC)=C1C 4.1%
COCCNC(=O)c1cccc2c1-c1ccccc1C2=O 4%
Cc1ccc(Nc2cc(C)nc(NCc3ccccc3)n2)cc1 26.1%
CCOC(=O)c1c(N)sc(C(O)(C(F)(F)F)C(F)(F)F)c1-c1ccc(Cl)cc1 5.7%
Cc1ccccc1-n1cc(CNC(=O)CCc2nnc(CCc3ccccc3)o2)cn1 9.1%
CC1CCN(CCc2nc3cc(NS(=O)(=O)c4ccccc4)ccc3n2C)CC1 -11.2%
Cc1ccc(SCC(=O)Nc2cccc(-c3nnc(-c4ccco4)o3)c2)cc1 23.1%
CC(C)C(=O)Nc1ccc2c(c1)nc(CCN1CCCCC1)n2C -5.6%
Cc1ccc(/C=C2\C(=O)NC(=O)N2C)o1 6.8%
CCOC(=O)C1=C(C)NC(=O)NC1c1ccc(Br)o1 (stereo not drawn) -4%
O=C(CCn1ccnc1)Nc1cc(Cl)ccc1O 4.7%
Cc1ccccc1NC1=C/C(=N\S(=O)(=O)c2cccs2)c2ccccc2C1=O -11.4%
CCOC(=O)c1[nH]c2ccc(Cl)cc2c1NC(=O)/C=C/c1ccc2c(c1)OCO2 -10.3%
COC(=O)c1cc(NC(=O)Cc2ccc(OC)c(OC)c2)cc(C(=O)OC)c1 11%
CCN(CC(O)Cn1c2ccccc2c2ccccc21)S(=O)(=O)c1ccc(C)cc1 (stereo not drawn) 22.4%
Clc1nc(CN2CCCCC2)nc2sc3c(c12)CCC3 5.2%
Cc1ccc(NS(=O)(=O)c2cc(C(=O)O)ccc2Cl)cc1 5.6%
COc1ccc(/C=C/c2nc3ccccc3n2C)cc1 -8.1%
Cc1cc(=O)c(C(=O)O)nn1-c1ccccc1C(F)(F)F -0.4%

inhibition, active:
Clc1cccc(-c2cc3nc4c(c(N5CCNCC5)n3n2)CCCC4)c1 90.4%
O=[N+]([O-])c1ccc(N/N=C\c2cccn2-c2ccccc2)nc1 89.6%
Clc1ccccc1C(c1ccccc1)(c1ccccc1)n1ccnc1 98.7%
CCC(=O)N1CCc2cc(Br)cc(S(=O)(=O)NCCN3CCCCC3C)c21 (stereo not drawn) 77.2%
CCOC(=O)c1c(CSC(=N)N)n(-c2ccc(Br)cc2)c2cc(Br)c(OC(C)=O)cc12 89.3%
CCN(CC(O)CON=C1c2ccccc2-c2ccccc21)S(=O)(=O)c1ccc(C)cc1 (stereo not drawn) 89.1%
